SMILES strings stand for the structures. Screen size: about 300,000 compounds; about 1,200 (0.4%) were called active. Where a call stands in place of a potency, no number is given. Roughly 3% stayed inconclusive and do not appear here. The sample holds actives, similar compounds and a random draw of the others, so the mix is not that of the screen. Calls follow the shape of the dose curve; as a rule, active = well fitted inhibition curve with a large enough effect; inconclusive = small, poorly fitted or top-dose-only effect, or another doubt; inactive = no such curve, though single readings can be large or run the other way.

The values below come from PubChem BioAssay AID2100 (National Center for Advancing Translational Sciences (NCATS), 2009).
Potency is read from the fitted curve at half-maximal effect.

This experiment deals with Lysosomal alpha-glucosidase (Homo sapiens) (UniProt P10253). Put plainly: qHTS Assay for Inhibitors and Activators of Human alpha-Glucosidase Cleavage of Glycogen.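 Also: the screen sought inhibitors and activators.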 To be noted: recombinant GAA, glycogen substrate, Amplex Red glucose oxidase fluorescence; series mostly up to 76.3 µM. The text has this: NIH Chemical Genomics Center [NCGC] NIH Molecular Libraries Probe Production Centers Network [MLPCN] MLPCN Grant: R03 MH084841-01 Assay Submitter (PI): Wei Zheng NCGC Assay Overview: Alpha-glucosidase is responsible for the hydrolysis of terminal, non-reducing 1,4-linked alpha-D-glucose residues, which releases alpha-D-glucose. It is a lysosomal hydrolase that is required for the degradation of a small percentage (1-3%) of cellular glycogen in humans. Deficiency of this enzyme results in glycogen-storage disease type II (GSDII), also referred to as Pompe disease, an autosomal recessive disorder. Structurally normal glycogen is accumulated in the lysosomes and cytoplasm in affected patients, primarily in muscle tissues. Excessive glycogen storage within lysosomes may interrupt normal functioning of other organelles and leads to cellular injury. In turn, this leads to enlargement and dysfunction of the entire organ involved (eg: cardiomyopathy and muscle weakness). It has been reported that the improper folding and trafficking of alpha-glucosidase resulting from genetic mutations may account for a significant number of Pompe patients. […] We optimized this alpha-glucosidase assay in 1536-well plate format for identification of novel small molecule inhibitors or activators with structures other than the sugar analogs in order to develop new pharmacological chaperones. Previous assays of alpha-Glucosidase have utilized a non-natural fluorescent substrate to probe enzyme activity. The present assay measures enzyme activity on glycogen using a coupled-assay system to glucose oxidase.
NCGC Assay Protocol Summary: This is an enzyme assay using glycogen from bovine liver (Sigma catalog #: G0885) as the substrate and recombinant human alpha-glucosidase as the enzyme preparation. Upon hydrolysis of the substrate, the glucose product can be detected using the Amplex Red Glucose Oxidase Assay Kit (Invitrogen catalog #: A22189). The product of this reaction can be read with a fluorescence plate reader with an excitation at 573 nm and an emission at 610 nm. Data were normalized to the controls for basal activity (without enzyme) and 100% activity (with enzyme). The AC50 values were determined from concentration-response data modeled with the standard Hill equation. Assay buffer for enzyme reaction: 50 mM citric acid (titrated with potassium phosphate to pH 5.0), 0.01% Tween-20 (pH 5.0 is an optimal condition for this enzyme assay) Assay buffer for Amplex Red reaction: Tris-HCl, pH 7.5 1536-well assay protocol for the alpha-glucosidase assay: (1) Add 2 ul/well alpha-glucosidase enzyme solution (4 nM final) (2) Add 23 nL compounds in DMSO solution. The final titration was 0.7 nM to 77 uM. (3) Add 1 ul of glycogen substrate solution (30 ug) (4) Incubate at 37 C for 40 min (5) Add 2 ul tris-HCl buffer with Amplex Red reagents (6) Incubate 45 min at room temperature. (7) Detect the assay plate in a ViewLux plate reader (PerkinElmer) with Ex=573 nm and Em=610nm. Keywords: Alpha-glucosidase, Pompe Disease, pharmacological chaperone, chaperone therapy, high throughput screening, alpha-glucosidase inhibitor, MLSMR, MLSCN, NIH Roadmap, qHTS and NCGC
On to `COC(=O)c1cc2occc2n1Cc1nc(-c2ccc(C)cc2)oc1C`, for which the Potency entry is “inactive”.

For `O=C(CCc1ccccc1)NNC(=O)c1ccc(Br)cc1`, the Potency result was “inactive”.

As to `COc1ccc(CNC(=O)COCc2cc(-c3cccs3)on2)cc1OC`, the Potency result was “inactive”.

Regarding `Cc1cccc(OCC(=O)N(Cc2ccc(C(C)C)cc2)Cc2ccco2)c1C`, the Potency result was “inactive”.

On to `CCOc1ccc(N(CC)S(=O)(=O)N2CCCC(C(=O)NCc3ccc(Cl)cc3)C2)cc1` (stereo not drawn), for which the Potency entry was “inactive”.

Take `O=C(CN1CCN(c2ccc(O)cc2)CC1)Nc1ccc(-c2ccccc2)cc1`: the Potency was 10 µM (active).

As for `O=C(CN1C(=O)COc2ccc(Cl)cc21)Nc1ccc(N2CCOCC2)cc1`, the Potency entry is “inactive”.

As to `O=[N+]([O-])c1ccc(N2CCN(c3ccc(O)cc3)CC2)c(Cl)c1`, the Potency is 10 µM (active).

As for `COc1ccc(Cl)cc1NC(=O)CSc1nc(-c2cccs2)cc(C(F)(F)F)n1`, the Potency result was “inactive”.

For `Cn1c(=O)n(C)c2cc(CNc3ccc(N4CCOCC4)c(C(=O)O)c3)ccc21`, the Potency is 9.92 µM (active).

For the compound `COc1c(O)cc2oc(-c3ccc(O)c(O)c3)cc(=O)c2c1O`, the Potency is 10 µM (active).

On to `O=C(O)c1[nH]c2ccccc2c1C(c1cccc(O)c1)c1c(C(=O)O)[nH]c2ccccc12`, for which the Potency entry is “inactive”.

Regarding `C=CCNC(=S)NNc1ncnc2sc3c(c12)CC(C)(C)OC3`, the Potency was 11.2 µM (active).

`COc1ccc(N2CCN(S(=O)(=O)c3ccc4c(c3)NC(=O)C(C)C(=O)N4)CC2)cc1` (stereo not drawn): the Potency result is “inactive”.

As for `Cc1ccc(Nc2ccccc2N)cc1`, the Potency is 50.1 µM (active).

As for `O=[N+]([O-])c1ccc(N(CCO)Cc2ccccc2)c([N+](=O)[O-])c1`, the Potency was 10 µM (active).

For the compound `COc1ccc(Cn2c(=O)n(-c3ccccc3C)c(=O)c3c4c(sc32)CN(C(C)=O)CC4)cc1`, the Potency result was “inactive”.

Turning to `CCOc1ccc(N2CC(C)Cn3c2nc2c3c(=O)n(Cc3c(F)cccc3Cl)c(=O)n2C)cc1` (stereo not drawn), the Potency result is “inactive”.

Take `CCC1CCCCN1S(=O)(=O)c1ccc(NC(=O)c2cc(=O)c3ccccc3o2)cc1` (stereo not drawn): the Potency entry is “inactive”.

Consider `CC1=C(C(=O)OCC2CCCCC2)C(c2c(F)cccc2Cl)CC(=O)N1` (stereo not drawn), for which the Potency result was “inactive”.

Regarding `Cc1c(Cl)cccc1NC(=O)C1CCCN(C(=O)c2cnn(-c3ccccc3)c2-n2cccc2)C1` (stereo not drawn), the Potency entry was “inactive”.

As for `COc1cccc(CC(=O)Nc2nc(-c3ccc(OC)c(OC)c3)cs2)c1`, the Potency entry was “inactive”.

For the compound `CCN(CC)S(=O)(=O)c1nnc(NC(=O)COc2ccccc2Cl)s1`, the Potency result is “inactive”.

As for `Cc1cc(Nc2ccccc2)n(CCC#N)n1`, the Potency was 19.8 µM (active).

In the case of `COc1cc(Cl)c(NC(=O)CC(C)S(=O)(=O)c2cc3c(cc2C)NC(=O)CO3)c(OC)c1` (stereo not drawn), the Potency result was “inactive”.

Consider `CCn1c2ccccc2c2cc(NC(=O)COC(=O)c3ccccc3Br)ccc21`, for which the Potency result is “inactive”.

In the case of `CC(=O)N1CCN(c2ccc(NCc3ccc(C(C)C)cc3)cc2)CC1`, the Potency is 31.6 µM (active).

`CC(=O)C1(C)N(O)C(C)(C)C(c2cccs2)=[N+]1[O-]` (stereo not drawn): the Potency entry was “inactive”.

Turning to `COc1ccccc1CNC(=O)CCn1c(=O)c2ccccc2n(CC(=O)Nc2cccc(Cl)c2)c1=O`, the Potency result was “inactive”.

For the compound `Cc1ccc(C)n1-c1nnc(N2CCC(C(=O)NCc3ccc(F)cc3)CC2)s1`, the Potency entry was “inactive”.

For the compound `O=C(Nc1nc2c(s1)CCCC2)c1ccccc1F`, the Potency entry was “inactive”.

With `CCOc1ccc(N/C=C/C(=O)c2cc(OC)c(OC)c(OC)c2)cc1`, the Potency result was “inactive”.

Turning to `Cc1cc(C)c2c(-n3cccc3)c(C(=O)NNS(=O)(=O)c3ccc(F)cc3)sc2n1`, the Potency is 31.6 µM (active).

On to `CCS(=O)(=O)N1CCc2cc(C(=O)NCc3ccc(OC)cc3)ccc21`, for which the Potency result was “inactive”.

Take `Cc1cc(N/N=C/c2ccccc2F)c2ccccc2n1`: the Potency result is “inactive”.

With `COc1ccc(NC(=O)N2CCC(Cc3ccccc3)CC2)cc1`, the Potency entry was “inactive”.

`CC1=CC(C)(C)N(C(=O)CSc2nnc(-c3ccccc3)o2)c2ccc(C)cc21`: the Potency entry was “inactive”.

For `CCN1C(=O)c2cccc3c(S(=O)(=O)Nc4ccccc4O)ccc1c23`, the Potency entry was “inactive”.

As to `COc1ccc(-c2cc(=O)c3c(O)cc(O[C@@H]4O[C@H](CO[C@@H]5O[C@@H](C)[C@H](O)[C@@H](O)[C@H]5O)[C@@H](O)[C@H](O)[C@H]4O)cc3o2)cc1O`, the Potency result is “inactive”.

In the case of `COc1ccc(-c2cn3nc(N4CCCC(C(=O)NCCCOC(C)C)C4)sc3n2)cc1` (stereo not drawn), the Potency result is “inactive”.

Take `CCCC(=O)Nc1c(O)c2ccccc2[nH]c1=O`: the Potency entry was “inactive”.

Take `CCc1ccc(C(=O)CC2(O)C(=O)N(CCc3ccccc3)c3ccc(Br)cc32)cc1` (stereo not drawn): the Potency entry is “inactive”.

For `CCCOc1cccc(C(=O)Nc2cccc(NC(=O)c3ccc(C(C)(C)C)cc3)c2)c1`, the Potency result is “inactive”.

`CCC(C)NC(=O)C1c2ccccc2Oc2ccccc21` (stereo not drawn): the Potency entry is “inactive”.

With `COC(=O)c1sccc1NC(=O)CCC1CCCC1`, the Potency entry is “inactive”.

As for `Cc1ccc2nc(C)cc(N/N=C/c3ccc(F)cc3)c2c1`, the Potency entry was “inactive”.

Consider `CC1CCN(c2nc3ccc(C(=O)N4CCN(c5ccccc5)CC4)cc3s2)CC1`, for which the Potency entry is “inactive”.

Regarding `COc1cc(Nc2nc(-c3ccc(OC)c(OC)c3)nc3ccccc23)cc(OC)c1`, the Potency entry is “inactive”.

With `Cc1ccc(Nc2nnc(SCc3ccccc3)s2)cc1`, the Potency result is “inactive”.

For the compound `O=S(=O)(NCCc1nnc2ccc(SCc3ccc(Cl)cc3Cl)nn12)c1ccccc1`, the Potency entry was “inactive”.

With `CC(=O)Oc1cccc(N2C(=O)C3CC=C(Cl)CC3C2=O)c1` (stereo not drawn), the Potency entry is “inactive”.

With `C=CC[n+]1c(-c2ccc(C)cc2)csc1NNC(=O)Nc1ccccc1`, the Potency is 25.1 µM (active).

For the compound `CC(C)C(=O)Nc1nc2c(s1)CC(C(C)(C)C)CC2` (stereo not drawn), the Potency entry was “inactive”.
